KB-3-1 cytotox: qHTS assay for MDR1-selective chemotherapeutics: Primary screen using the parental adenocarcinoma cell KB-3-1; KB-3-1 viability, CellTiter-Glo ATP luminescence, 72 h; AID 1347075, 2019; Potency, µM (doses to about 46.1 µM), usual class: cytotoxic; 400,000 compounds, 1.4% hits; further: on the % scale 0 is the no-effect control and ±100 the full control effect; nearly all actives have a fitted effect of over 60% in size
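Cells are dispensed, compounds pinned in, plates held at 37 °C for 72 h, then CellTiter-Glo is added and luminescence read after 10 minutes. Cell line: parental KB-3-1 in phenol-red-free DMEM, 10% FBS.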
HT1080-NT tox: qHTS for induction of synthetic lethality in tumor cells producing 2HG: qHTS for the HT-1080-NT fibrosarcoma cell line; AID 686970, 2013; HT-1080-NT fibrosarcoma viability, CellTiter-Glo ATP luminescence, 48 h; 360,000 compounds, 1.6% hits; Potency, µM (series often up to 46.1 µM), inactives show at the highest dose activity, negative = less viability, hits mostly cytotoxic;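 further: NT is the 2HG producing partner of a matched IDH1 knockdown line; 0% = DMSO-treated cells and -100% = media-only wells without cells; nearly all actives have a fitted effect of over 55% in size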
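750 cells/well, RPMI + 5% FBS; 2 h settle, compound pin-transfer, 48 h at 37 degrees C. CellTiter-Glo 10 min RT, luminescence. Normalized to DMSO and media-only wells.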
KB-V1 cytotox: qHTS assay for MDR1-selective chemotherapeutics: Primary screen using the drug-selected MDR subline cells KB-V1; 400,000 compounds, 3.4% hits; KB-V1 MDR cells viability, CellTiter-Glo, 72 h; Potency, µM (titrated, usually from 46.1 µM), most hits filed as cytotoxic; further: on the % scale 0 is the no-effect control and ±100 the full control effect; nearly all actives have a fitted effect of over 60% in size
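KB-V1 cells (P-gp-expressing MDR subline of KB-3-1) in phenol-red-free DMEM with 10% FBS were exposed to library compounds over a concentration series for 72 h at 37 degrees C. Viability read by CellTiter-Glo luminescence; concentration-effect curves fitted after normalization.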
HT1080 IDH1KD tx: qHTS for induction of synthetic lethality in tumor cells producing 2HG: qHTS for the HT-1080-IDH1KD cell line; AID 686971, 2013; Potency, µM (doses to about 46.1 µM), for inactives: at the highest dose activity, negative = toxicity, usual class: cytotoxic; 360,000 compounds, 2% hits; HT-1080 IDH1 knockdown viability, ATP luminescence, 48 h;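 further: 0% = DMSO wells and -100% = cell-free medium wells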
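Knockdown cells (IDH1KD HT-1080) received compounds 2 h after plating at 750 cells/well and were kept 48 h at 37 °C in 5% FBS RPMI. A CellTiter-Glo luminescence read gave % activity for curve fitting.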
MCF10A rereplic: A quantitative high throughput screen for small molecules that induce DNA re-replication in MCF 10a normal breast cells. MCF 10A DNA re-replication, Hoechst nuclear intensity, 48 h. 350,000 compounds, 2.9% hits. Potency, µM (titrated, usually from 46.1 µM), without a hit: at the top dose activity, positive = re-replication, hits mostly activators. AID 624296, 2012; further: % of control where 0% means no effect; nearly all actives have a fitted effect of over 50% in size
SW480 rerep: A quantitative high throughput screen for small molecules that induce DNA re-replication in SW480 colon adenocarcinoma cells | SW480 DNA re-replication, Hoechst DNA content imaging, 48 h | Potency, µM (series often up to 46.1 µM), without a hit: at the highest dose re-replication activation, usual class: activators | 340,000 compounds, 1.8% hits; further: % of control where 0% means no effect; nearly all actives have a fitted effect of over 55% in size
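Cells (250 per well) received 23 nL compound or DMSO by pin tool and were kept 48 hr at 37 C, 5% CO2. Nuclei were then stained with Hoechst for 40 min and scanned for DNA content.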
* hit, by the source's call; i = inactive; ? = inconclusive; nt = no result shown. Sampled rows, rich in hits. Any-hit rate of the full collection: about 8%. The call rests on the fitted dose curve; in most records, active means well fitted curve in the direction sought with a large enough effect; inconclusive means small, poorly fitted or top-dose-only effect, or another doubt; inactive means no such curve, though single readings can be large; an effect the other way counts as inactive or inconclusive. Potency means the concentration at half of the fitted maximal effect.

SMILES	KB-3-1 cytotox	HT1080-NT tox	KB-V1 cytotox	HT1080 IDH1KD tx	MCF10A rereplic	SW480 rerep
Cc1ccc2occ(CC(=O)Nc3ccc(S(=O)(=O)N4CCC(C)CC4)cc3)c2c1	i	nt	?	nt	nt	nt
COCc1cc(=O)[nH]c(/N=C(\N)Nc2ccc(Oc3ccccc3)cc2)n1	i	-15%	18µM*	3%	1%	-4%
NC(=O)n1c(O)c(C(=O)c2cccs2)c2cc(Cl)ccc21	nt	nt	nt	nt	?	2%
COc1cc(-c2nc3ccc4ccccc4c3c3c2CCC3)cc(OC)c1OC	i	?	i	?	16%	1%
O=C(Nc1ccc(C(=O)OCc2cc(=O)n3ccsc3n2)cc1)c1cccc(F)c1	i	nt	?	nt	nt	nt
CCN(Cc1ccccc1)C(=O)Cn1c(=O)n(-c2ccccc2)c(=O)c2c1c1cc(C)ccc1n2C	i	nt	i	nt	nt	nt
COc1cc(Nc2c3c(nc4ccccc24)CCCC3)cc(OC)c1OC	?	?	i	?	0%	0%
CC1Sc2ccc(S(=O)(=O)N3CCC(C(=O)Nc4cccc(Cl)c4)CC3)cc2NC1=O (stereo not given)	15µM*	?	i	?	1%	?
CCc1nnc(NC(=O)CSc2nnc(CNc3cccc(Cl)c3)n2CC)s1	i	0%	i	-3%	0%	-3%
CC(C)(C)NC(=O)C(OC(=O)Cn1nnc(-c2ccc(F)cc2)n1)c1ccncc1 (stereo not given)	i	-1%	i	9%	21µM*	12%
CCc1ccccc1Nc1nc2ccccc2c2nncn12	i	nt	i	nt	nt	nt
OC(c1ccccc1)(c1ccccc1)C1CCN(CCCOc2ccc3c(c2)CCCC3)CC1	?	15µM*	21µM*	13µM*	nt	nt
COC1=C(OC)C(=O)C(Sc2ccc3ccccc3c2)=CC1=O	?	?	2.6µM*	16µM*	5.8µM*	18µM*
Cc1cccc(C)c1Nc1c(-c2ccsc2)nc2ncccn12	i	-13%	12µM*	?	5%	12%
COc1ccc(OC(=O)c2cccc(S(=O)(=O)N3CC(C)OC(C)C3)c2)cc1 (stereo not given)	i	2%	i	10%	-4%	2%
CCCN(c1ccc(OCC)cc1)S(=O)(=O)c1ccc2c(c1)NC(=O)CO2	?	-4%	1.6µM*	-15%	3%	?
Cc1ccc(-c2cc(=O)c3cc(F)ccc3[nH]2)cc1	?	-25%	?	-16%	?	0%
CCOc1cc(CNc2ccc(N3CCCCC3)cc2)cc(Br)c1OCC(=O)NC(C)(C)C	i	-11%	15µM*	-5%	?	11%
Cc1nn(C)c(C)c1CN(Cc1nc(-c2ccc(F)cc2F)oc1C)C1CC1	i	-2%	?	-16%	11%	5%
Cc1ccc(NS(=O)(=O)c2ccc(C3CCCCC3)cc2)cc1	?	-24%	21µM*	-25%	23µM*	-4%
CC(C)CC(=O)N1CCN(Cc2ccc(Cl)cc2)CC1	i	7%	i	15%	?	-6%
CCOC(=O)c1cc2ccc3ccccc3c2oc1=O	i	10%	?	4%	7%	?
CC(C)(C)c1ccc(NC(=S)NCc2cccnc2)cc1	i	4%	i	1%	?	-20%
C=CCn1c(O)c(N=NC(=S)Nc2ccccc2F)c2ccccc21	?	-25%	i	?	-13%	-53%
COc1ccc(NS(=O)(=O)c2cc(NC(=O)C3CC3)ccc2N2CCCCC2)cc1	?	-21%	?	?	?	?

Screens from PubChem BioAssay.
